Experimental data published in PubChem BioAssay AID565 (University of Pittsburgh Molecular Library Screening Center, 2006).
Out of some 65,000 compounds screened, about 1,200 (1.8%) were called active. No stated cut-off is given here; in the data, active means inhibition above about 50%; inactive means the rest. The list comes from a sample in which actives are over-represented; it also holds similar structures and randomly drawn compounds.

Target: Gag-Pol polyprotein (Human immunodeficiency virus type 1 group M subtype B (isolate HXB2)) (UniProt P04585)
Assay: HIV-1 RT RNase H inhibitors, primary screen, biochemical, fluorescence (AID 565)
Conditions: RT-RNase H RNA/DNA duplex cleavage, at 10 µM, stronger effect = higher value

SMILES	inhibition
CC(Sc1nncn1C)C(=O)Nc1ccccc1-c1ccccc1 (stereo unspecified)	-1.62% (inactive)
Cc1ccc(-c2nnc(SC(C)C#N)n2N)cc1 (stereo unspecified)	-0.02% (inactive)
CCN(CC)c1ccc2oc(=O)c(C)nc2c1	68.2% (active)
C[C@H](NC(=O)OC(C)(C)C)c1nnc(SCC(N)=O)o1	-8.59% (inactive)
COCCN(C(=O)CCC(=O)Nc1ccccn1)C(C(=O)NCCC(C)C)c1ccc(OC)cc1 (stereo unspecified)	3.89% (inactive)
Cc1cc(Br)ccc1NC(=O)C1CCCO1 (stereo unspecified)	-14.4% (inactive)
CCCCn1c(SCc2ncc(-c3ccccc3)o2)nc2cc(S(N)(=O)=O)ccc21	-15.2% (inactive)
O=C(CC1Nc2ccccc2NC1=O)Nc1ccccc1 (stereo unspecified)	-4.38% (inactive)
Cc1cc(C)n(C(=O)c2ccc(S(=O)(=O)N3CCCC3)cc2)n1	-7.85% (inactive)
CCCCC(=O)N1CC2(C)CN(C(=O)CCCC)CC(C)(C1)C2=O	-4.52% (inactive)
Cc1ccnc(N2CCCC(C(=O)Nc3cc(F)ccc3C)C2)n1 (stereo unspecified)	58.3% (active)
CCOC(=O)N1CCN(CC(=O)c2c(C)[nH]c3ccccc23)CC1	-4.83% (inactive)
CCC(C)Sc1nc2c(c(=O)[nH]c(=O)n2C)n1CC(O)COc1cccc2ccccc12 (stereo unspecified)	76.5% (active)
COc1ccc(OC)c(NC(=O)Cn2c(=O)oc3ccccc32)c1	-1.94% (inactive)
O=C(Cn1c(=S)nc2ccccn21)N1CCc2ccccc2C1	-12.1% (inactive)
O=P(O)(CP(=O)(c1ccccc1)c1ccccc1)c1ccccc1	-16.3% (inactive)
O=c1cc(-c2ccccc2)nc(N2CCCCC2)[nH]1	-11.7% (inactive)
Cc1c(C(=O)CN2CCOCC2)[nH]c2ccccc12	-6.56% (inactive)
CCOC(=O)N1CCN(CC(=O)c2ccc3c(c2)CCN3)CC1	75.5% (active)
Clc1ccc(C2CC(c3cccs3)n3ncnc3N2)cc1Cl (stereo unspecified)	-4.72% (inactive)
CC(C)C1N=C2c3ccccc3N=C(SCC(=O)c3ccc(O)c(O)c3)N2C1=O (stereo unspecified)	96.1% (active)
O=c1c2ccccc2nc(CSc2nnnn2-c2ccccc2)n1-c1ccccc1	52% (active)
Cc1nnc2sc(-c3ccco3)nn12	4.12% (inactive)
O=C(Nc1cc(N2CCOCC2)ncn1)NC1(C(F)(F)F)Oc2ccc(Cl)cc2O1 (stereo unspecified)	62.3% (active)
O=C(Nn1cc(C(=O)N2CCN(c3ccccc3F)CC2)c2ccccc2c1=O)c1cnccn1	-2.41% (inactive)
CCN(C(=O)CSc1ncn[nH]1)c1cccc2ccccc12	-10.7% (inactive)

SMILES	inhibition
CCN(CC)c1ccc2cc(C(=O)O)c(=O)oc2c1	-8.5% (inactive)
CCCCC(=O)N(c1ccc(OC)cc1)C1C=CS(=O)(=O)C1 (stereo unspecified)	-0.43% (inactive)
CCCS(=O)(=O)N1CCCC(C(=O)NCCN2CCCCC2C)C1 (stereo unspecified)	-24.4% (inactive)
Cc1nc(C)c(C(=O)Nc2cccc(C)c2C)o1	52.9% (active)
CC12CCC(C(=O)N(CCC#N)CCC#N)(CC1=O)C2(C)C (stereo unspecified)	-5.03% (inactive)
COc1ccc(Cc2nnc(NS(=O)(=O)Cc3ccccc3)s2)cc1	1.94% (inactive)
c1ccc(-n2ncc3c2ncn2c(C4CCCCC4)nnc32)cc1	-1.63% (inactive)
Cc1cccc(NC(=O)COc2ccc(Br)cc2C)n1	-9.39% (inactive)
COc1ccc(C(=O)NC(=O)CSc2nnc(-c3ccco3)n2-c2ccccc2)cc1	-5.53% (inactive)
O=C(CN1C(=O)CSc2ncccc21)N1CCOCC1	-4.9% (inactive)
COc1ccc(N2CCN(C(=O)CSc3nnc4ncccn34)CC2)cc1	2.76% (inactive)
c1ccc2c(c1)OCC(CNc1ncnc3nc[nH]c13)O2 (stereo unspecified)	-8.18% (inactive)
CCOC(=O)c1c(NC(=O)c2ccc(Br)o2)sc2c1CCCC2	-13% (inactive)
Cc1ccc2cccc(O)c2[n+]1[O-]	63.1% (active)
COc1cc2c(cc1NC(=O)CN1CCN(S(=O)(=O)c3ccc(F)cc3)CC1)oc1ccccc12	56.4% (active)
Cc1ccc(Nc2nc(CSc3nnnn3-c3ccccc3)cc(=O)[nH]2)cc1	2.45% (inactive)
Cc1ccnc(-n2sc3ccccc3c2=O)n1	84.5% (active)
COc1ccc(CCNC(=O)CSc2nnc(CNC(=O)c3cccs3)o2)cc1OC	4.42% (inactive)
N#CCCn1cnc2ccccc21	-0.17% (inactive)
Cc1ccc2nc(NC3=NCN(CCc4ccccc4)CN3)nc(C)c2c1	11.4% (inactive)
Cc1cc(C)c2c(n1)nn1c(-n3ccnc3)cc(C)nc21	-11.4% (inactive)
CCOC(=O)c1sc(/N=C/Nc2nc(C)c(C(=O)OCC)s2)nc1C	66.5% (active)
O=C(CSC1=Nc2ccccc2C2=NC(c3ccccc3)C(=O)N12)NCC1CCCO1 (stereo unspecified)	2.21% (inactive)
O=C(Cn1nnc(-c2ccccc2)n1)NCc1ccc2c(c1)OCO2	-23.7% (inactive)
O=c1c2ccccc2[nH]c(=S)n1CCN1CCC(=C(c2ccc(F)cc2)c2ccc(F)cc2)CC1	53.2% (active)
COc1cc(C(=O)Nc2oc(-c3ccccc3)c(-c3ccccc3)c2C#N)cc(OC)c1OC	80% (active)

SMILES	inhibition
Cc1ccc(C)n1-c1ccncc1	-2.45% (inactive)
CCOC(=O)CSc1nnc(-c2ccncc2)o1	-9.52% (inactive)
Cc1nn2c3ccccc3nc2n(C)c1=O	-8.5% (inactive)
CC1=C(C(N)=O)C(c2ccc3c(c2)OCO3)n2nc(-c3cccc(C)c3)nc2N1 (stereo unspecified)	0.45% (inactive)
COc1cc2[nH]c(=S)n(CCN3CCCCC3C)c(=O)c2cc1OC (stereo unspecified)	-11% (inactive)
Cc1nc2ccccc2c(=O)n1CCCn1ccnc1	-6.99% (inactive)
COC(=O)c1cc(S(=O)(=O)NC2CCN(Cc3ccccc3)CC2)cn1C	-1.44% (inactive)
CSc1ccc(-c2c(C#N)c(N)nc3c2c(C)nn3-c2ccccc2)cc1	-4.17% (inactive)
OC1CN=C2Sc3ccccc3N2C1 (stereo unspecified)	-8.76% (inactive)
Cc1cc(Nc2ccccc2)n(CCC#N)n1	-2.42% (inactive)
O=C(CCn1c(=S)[nH]c2ccccc2c1=O)NCCCN1CCCC1=O	-8.03% (inactive)
Fc1ccc(-c2ccc(-c3nn4c(-c5ccco5)nnc4s3)o2)cc1	65.8% (active)
Fc1ccc(OCc2nn3c(Cn4nnc5ccccc54)nnc3s2)cc1	77.8% (active)
COC(=O)C(C)Sc1nc2c(c(=O)n(C)c(=O)n2C)n1Cc1cccc(C)c1 (stereo unspecified)	8.94% (inactive)
CCOC(=O)c1sc(=S)n(-c2cccc(OC)c2)c1N	65.1% (active)
O=C(c1ccccc1)N1CCN(C(=O)N2CCCCC2)CC1	-10.1% (inactive)
CCN(CC)S(=O)(=O)c1ccc2nc(COC(=O)c3n[nH]c4ccccc34)[nH]c2c1	55.6% (active)
O=C(Nc1nccs1)C1CCCN1S(=O)(=O)c1cccc2cccnc12 (stereo unspecified)	-30.1% (inactive)
CCOc1cccc(-n2nnnc2-c2ccc(OC)cc2)c1	-27.8% (inactive)
Fc1ccccc1OCCSc1nc2ccccc2o1	-31.7% (inactive)
Fc1ccc(-c2nnc3sc(-c4ccc5c(c4)OCO5)nn23)cc1	66.3% (active)
COC(=O)Nc1nc2ccc(Sc3ccccc3)cc2[nH]1	82.8% (active)
CCN(CC)C(=O)CSc1nnc(-c2cccc(OC)c2)o1	-4.72% (inactive)
Cc1ccc(C(=O)NC2CCN(C(=O)N3CCOCC3)CC2)cc1	-0.08% (inactive)
Cn1c(=NC(=O)c2ccco2)sc2cccc(F)c21	-27.2% (inactive)
Nc1scc(-c2ccncc2)c1Cl	-13.4% (inactive)

SMILES	inhibition
CC1Oc2ccccc2N(Cc2cccnc2)C1=O (stereo unspecified)	-1.88% (inactive)
CCN(CC)CCN1C(=O)C(=O)/C(=C(/O)c2ccc(OC)c(OC)c2)C1c1ccccn1 (stereo unspecified)	5.17% (inactive)
CC(C)(C)c1ccc(C(=O)CSc2ncn[nH]2)cc1	82.3% (active)
COc1ccc(CN2C(=O)CN=C2Nc2ccc(C)cc2C)cc1	-7.04% (inactive)
O=C(Nc1ccc2c(c1)OCCO2)C1CCCN(c2ncccn2)C1 (stereo unspecified)	7.08% (inactive)
CCCc1[nH]nc2c1C(C1CC=CCC1)C(C#N)=C(N)O2 (stereo unspecified)	-53.6% (inactive)
CCC(C)(C)NC(=O)C(c1cccn1C)N(Cc1ccc(C)cc1)C(=O)Cn1nnc2ccccc21 (stereo unspecified)	50.2% (active)
CNC(=O)CN1C(=O)c2ccccc2S1(=O)=O	4.74% (inactive)
CCn1c(=N)c(S(=O)(=O)c2ccc(F)cc2)cc2c(=O)n3ccccc3nc21	2.52% (inactive)
O=C(O)c1cccc2c1C(=O)N(C1CCCCC1)C2	-4.3% (inactive)
CC(Oc1ccc(Cl)cc1)C(=O)Nc1ncccn1 (stereo unspecified)	-1.55% (inactive)
COc1ccc(OC)c2c(N)c(C#N)c(C(F)(F)C(F)(F)F)nc12	-3.29% (inactive)
O=C(Nc1ccc(Oc2ccccc2)cc1)c1ccco1	-7.33% (inactive)
O=C(O)CCC(=O)N(Cc1cccs1)Cc1cccs1	4.03% (inactive)
FC(F)(F)c1nnc2sc(-c3ccco3)nn12	-2.16% (inactive)
COC(=O)Cc1nc2ccccc2[nH]1	-25.6% (inactive)
Cc1nc2ccc(C(=O)N3CCSCC3)cc2s1	-8.86% (inactive)
CSCCC1NC2(C(=O)Nc3ccc(Cl)cc32)[C@@H]2C(=O)N(C3CCCC3)C(=O)[C@H]12 (stereo partly specified)	2.23% (inactive)
COc1ccc(N2CCN(CCNC(=O)CCN3C(=O)COc4ccccc43)CC2)cc1	7.09% (inactive)
CCn1c(=N)c(C(=O)NCCCOC)cc2c(=O)n3cccc(C)c3nc21	-13.1% (inactive)
N#Cc1cccc(CSc2nnc(CCCO)n2-c2ccccc2)c1	-5.32% (inactive)
CCC(=O)NC(=Nc1nc2ccccc2s1)NC(=O)CC	-21.2% (inactive)
Brc1ccc(Nc2c3c(nc4ncnn24)CCC3)cc1	-1.42% (inactive)
